Measured values taken from the supplement of paper PMC13380429.
Counter-ions that a name gives are not always drawn.

How the values were obtained:
[1] = tested on: Vero E6 infected with SARS-CoV-2; assay: morphology score (similarity to uninfected cells); higher = more like uninfected cells; conditions: 24 h
[2] = tested on: Vero E6 infected with SARS-CoV-2; assay: SARS-CoV-2 infection rate relative to infected DMSO; higher = more infection, active = 60 or less; conditions: 24 h

Compound	morphology score [1]	SARS-CoV-2 infection rate [2]
C=CCN1CCc2cc(O)c(O)cc2[C@H](c2ccccc2)C1 (10 µM)	-0.0101	95% (inactive)
CCCCc1nc(Cl)c(C(=O)O)n1Cc1ccc(-c2ccccc2-c2nn[nH]n2)cc1 [carboxylosartan] (10 µM)	-0.00666	106% (inactive)
C[C@H](Cc1ccc2c(c1)OC(C(=O)O)(C(=O)O)O2)NC[C@H](O)c1cccc(Cl)c1 (10 µM)	0.159	93.5% (inactive)
Oc1ccc(OC2CCCCO2)cc1 (configuration not stated) [deoxyarbutin] (10 µM)	0.198	97% (inactive)
FC(F)(F)c1ccc(/C=C/c2nc(COc3ccc(CCCCn4ccnn4)cc3)co2)cc1 [mubritinib] (10 µM)	-0.0917	96% (inactive)
CNCC(O)c1ccc(OC(=O)C(C)(C)C)c(OC(=O)C(C)(C)C)c1 (configuration not stated) [dipivefrine] (10 µM)	0.127	89.5% (inactive)
CO/N=C(\C(=O)N[C@@H]1C(=O)N2C(C(=O)O)=C(CSC(=O)c3ccco3)CS[C@H]12)c1csc(N)n1 (10 µM)	0.156	104% (inactive)
COc1cc(C(=S)N2CCOCC2)ccc1O [vanitiolide] (10 µM)	0.152	102% (inactive)
CC[C@H](C)[C@H](N)C(=O)O [isoleucine] (10 µM)	0.202	106% (inactive)
CC(C)NCC(O)c1ccccc1Cl (configuration not stated) [clorprenaline] (10 µM)	0.125	96.5% (inactive)
C[C@H](CSC(=O)c1ccccc1)C(=O)N1C[C@@H](Sc2ccccc2)C[C@H]1C(=O)O [zofenopril-calcium] (10 µM)	0.0896	104% (inactive)
COc1ccc(CN2CCN(C(c3ccc(F)cc3)c3ccc(F)cc3)CC2)c(OC)c1OC [lomerizine] (10 µM)	0.0043	108% (inactive)
O=C(c1ccc(F)cc1)C1CCN(CCn2c(=O)[nH]c3ccccc3c2=O)CC1 [ketanserin] (10 µM)	0.144	106% (inactive)
CC1=C(C(=O)OC2CCCCC2)C(c2ccc([N+](=O)[O-])cc2)C2=C(CC(C)(C)CC2=O)N1 (configuration not stated) (0.833333 µM)	-0.0965	104% (inactive)
C#C[C@]1(O)CC[C@H]2[C@@H]3CCC4=Cc5oncc5C[C@]4(C)[C@H]3CC[C@@]21C [danazol] (10 µM)	0.377	72% (inactive)
CC(C)c1ccc2c(c1)CC[C@H]1[C@](C)(CN)CCC[C@]21C [lylamine] (0.833333 µM)	-0.00872	106% (inactive)
O=C(O)/C=C\c1c[nH]cn1 [cis-Urocanic acid] (10 µM)	0.143	104% (inactive)
C[C@]12C=CC(=O)C=C1CC[C@@H]1[C@@H]2[C@@H](O)C[C@@]2(C)[C@H]1CC[C@]2(O)C(=O)COC(=O)CCC(=O)O [prednisolone-hemisuccinate] (10 µM)	0.166	94% (inactive)
Cc1cc2nc3c(=O)[nH]c(=O)nc-3n(C)c2cc1C=O (10 µM)	0.102	100% (inactive)
Cc1ccc(Sc2cncc3sc(C(N)=O)cc23)cc1 (10 µM)	-0.153	114% (inactive)
COc1cccc(OC)c1-c1cc(C(=O)N[C@@H](CC(C)C)C(=O)O)nn1-c1ccnc2cc(Cl)ccc12 (10 µM)	-0.0246	114% (inactive)

Compound	morphology score [1]	SARS-CoV-2 infection rate [2]
c1ccc(N2CCN(Cc3nc4ccccc4[nH]3)CC2)nc1 (10 µM)	0.136	104% (inactive)
CN1CCC(CNc2ccc3ncc(-c4cccc(OC(F)(F)F)c4)n3n2)CC1 (0.833333 µM)	0.201	108% (inactive)
C=CCCCCCCCCC(=O)[O][Zn][O]C(=O)CCCCCCCCC=C [zinc-undecylenate] (10 µM)	0.0826	110% (inactive)
COc1nc(C)cnc1NS(=O)(=O)c1cccnc1-c1ccc(-c2nnco2)cc1 [zibotentan] (10 µM)	0.109	120% (inactive)
CN(C)CCOC(C)(c1ccccc1)c1ccccn1 (configuration not stated) [doxylamine] (10 µM)	0.112	96% (inactive)
O=C(Oc1ccccc1C(=O)O)c1ccccc1O [sasapyrine] (10 µM)	0.0337	108% (inactive)
CN(C)CCOC(=O)C(c1ccccc1)C1(O)CCCC1 (configuration not stated) [cyclopentolate] (10 µM)	0.178	93% (inactive)
COc1cc(SC)ccc1C(=O)N1CCC(Cc2ccccc2)CC1 (10 µM)	0.0267	104% (inactive)
CC(C)C[C@H](NC(=O)CNC(=O)c1cc(Cl)ccc1Cl)B1OC(=O)C(CC(=O)O)(CC(=O)O)O1 [ixazomib-citrate] (0.833333 µM)	0.101	106% (inactive)
CCN(CCO)CCCOc1ccc2c(Nc3cc(CC(=O)Nc4cccc(F)c4)[nH]n3)ncnc2c1 [barasertib-HQPA] (10 µM)	0.0875	112% (inactive)
COc1c2ccoc2cc2oc(=O)ccc12 [bergapten] (10 µM)	0.0727	108% (inactive)
CS(=O)(=O)n1cc2c(n1)CN([C@H]1CO[C@H](c3cc(F)ccc3F)[C@@H](N)C1)C2 [omarigliptin] (10 µM)	0.198	107% (inactive)
O=[N+]([O-])c1cncn1CCN1CCOCC1 [nimorazole] (10 µM)	0.0962	91.5% (inactive)
CO/N=C(\C(=O)N[C@@H]1C(=O)N2C(C(=O)O)=C(Cn3ccc(=N)n3CCO)CS[C@H]12)c1csc(N)n1 [Cefoselis sulfate] (10 µM)	0.115	101% (inactive)
O=C1NCCNC1c1cccs1 (configuration not stated) [tenilsetam] (10 µM)	0.095	106% (inactive)
Clc1cccc2c1CN(C1=NCCN1)C2 (10 µM)	0.132	93.5% (inactive)
CCN(CC)CCNC(=O)c1cc(Br)c(N)cc1OC [bromopride] (10 µM)	-0.115	116% (inactive)
C=Cc1c(C)c2cc3nc(c(CC(=O)O)c4[n-]c(cc5nc(cc1[n-]2)C(C)=C5CC)c(C)c4C(=O)O)[C@@H](CCC(=O)O)[C@@H]3C.[Cu+2] [chlorophyllin-copper] (10 µM)	-0.0712	108% (inactive)
OCCN1C[C@H](O)[C@@H](O)[C@H](O)[C@H]1CO [miglitol] (10 µM)	0.11	106% (inactive)
COc1cc2ncnc(Sc3nnc(C)s3)c2cc1OC (10 µM)	0.403	102% (inactive)
C[C@H](Oc1cc(-c2cnn(C3CCNCC3)c2)cnc1N)c1c(Cl)ccc(F)c1Cl [crizotinib-(S)] (10 µM)	0.602	23% (active)

Compound	morphology score [1]	SARS-CoV-2 infection rate [2]
CCCCc1oc2ccc(NS(C)(=O)=O)cc2c1C(=O)c1ccc(OCCCN(CCCC)CCCC)cc1 [dronedarone] (0.833333 µM)	-0.0676	116% (inactive)
CC(=O)O[C@]1(C(C)=O)CC[C@H]2[C@@H]3CCC4=CC(=O)CC[C@]4(C)[C@H]3CC[C@@]21C [hydroxyprogesterone-acetate] (10 µM)	0.0136	104% (inactive)
N.N.O=C([O-])C[O-].[Pt+2] [nedaplatin] (10 µM)	0.0896	102% (inactive)
CN1C(C(=O)Nc2ccccn2)=C(O)c2sccc2S1(=O)=O [tenoxicam] (10 µM)	-0.0614	108% (inactive)
N=C(N)NC(=O)c1nc(Cl)c(N)nc1N [amiloride] (10 µM)	0.1	98% (inactive)
Cn1c(=O)c2c(ncn2CCOC(=O)C(C)(C)Oc2ccc(Cl)cc2)n(C)c1=O [etofylline-clofibrate] (10 µM)	-0.162	114% (inactive)
CC(=O)[C@@]1(O)CC[C@H]2[C@@H]3C=C(Cl)C4=CC(=O)[C@@H]5C[C@@H]5[C@]4(C)[C@H]3CC[C@@]21C (10 µM)	0.204	109% (inactive)
CC(=O)CCCCn1c(=O)c2c(ncn2C)n(C)c1=O [pentoxifylline] (10 µM)	0.0323	104% (inactive)
Nc1cccc2c(=O)[nH][nH]c(=O)c12 [monosodium-alpha-luminol] (10 µM)	0.000532	104% (inactive)
O=c1n(CCCN2CCN(c3cccc(Cl)c3)CC2)nc2ccccn12 [trazodone] (10 µM)	-0.132	116% (inactive)
O=C(COP(=O)(O)O)[C@@H](O)[C@H](O)[C@H](O)COP(=O)(O)O [fosfructose] (10 µM)	-0.202	120% (inactive)
Clc1ccccc1CNC[C@H]1CC[C@H](CNCc2ccccc2Cl)CC1 (10 µM)	0.523	49% (active)
COc1cn(-c2ccc(-n3cccn3)cc2F)nc(-c2ccnn2-c2ccccc2)c1=O (10 µM)	0.0337	112% (inactive)
CCNC(=O)Nc1ccc(-c2nc3c(c(N4CCOC[C@@H]4C)n2)CCN(C2COC2)C3)cc1 (0.833333 µM)	0.13	103% (inactive)
CCCCN1CCCC1CNC(=O)c1cc(C#N)c2ccccc2c1OC (configuration not stated) [nafadotride] (10 µM)	0.327	89% (inactive)
CCCCCC(=O)O[C@]1(C(C)=O)CC[C@H]2[C@@H]3CCC4=CC(=O)CC[C@]4(C)[C@H]3CC[C@@]21C [17-hydroxyprogesterone-caproate] (10 µM)	0.523	85.5% (inactive)
CC(=O)Nc1ccc(C(=O)NC(C)(C)C)cc1 (10 µM)	0.0601	106% (inactive)
C=C[C@]1(C)C[C@@H](OC(=O)CSC(C)(C)CNC(=O)[C@H](N)C(C)C)[C@]2(C)[C@H](C)CC[C@]3(CCC(=O)[C@H]32)[C@@H](C)[C@@H]1O [valnemulin] (10 µM)	0.0538	116% (inactive)
Cc1cc(C)c2nc(-c3ccccn3)cc(C(=O)Nc3ccc(S(=O)(=O)Nc4onc(C)c4C)cc3)c2c1 (10 µM)	-0.319	97% (inactive)
